Compounds with a hit are over-represented: about 2.3% of the library has one in this group of screens.
Tau fibril FP – blocks human tau fibril formation measured by polarization. K18 P301L tau heparin fibrillization, Alexa594 FP, 6 h. Potency, µM (highest dose often 57.7 µM), inactives show top-dose activity, negative = inhibition, most hits filed as inhibitors. AID 1468. P10636. 0.39% of 280,000 active; also: potency is read from the fitted curve at half-maximal effect; nearly all actives have a fitted effect of over 55% in size
Target sequence (P10636 561-689 P618L limits assumed): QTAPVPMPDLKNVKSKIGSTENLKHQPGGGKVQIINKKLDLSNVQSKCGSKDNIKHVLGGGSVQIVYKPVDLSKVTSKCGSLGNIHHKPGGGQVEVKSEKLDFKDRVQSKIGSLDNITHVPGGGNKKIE
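Human K18 P301L fragment (15 uM unlabeled plus 0.24 uM Alexa 594-labeled) in 100 mM sodium acetate pH 7 with compound, aggregation induced by 20 uM heparin for 6 hr at 37 C. ThT (30 uM) added for 1 hr, then Alexa 594 FP read.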
Coupling enz – coupling enzyme interference in Giardia aldolase counter-screen | coupling enzyme system counterscreen, AmpLite Red fluorescence | activity change, negative = inhibition, % at 58.2 µM, hits read low | 0.67% of 290,000 active; in the data active = activity change below about -30%
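First, compound is pin-transferred into glyceraldehyde-3-phosphate coupling-enzyme reagent at 57.5 uM final and held 10 min at RT. Next, substrate, coupling system and AmpLite Red are added. After 20 min RT, fluorescence (525/598 nm) is read.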
Tau ThT inhib – blocks human tau fibril formation measured by thioflavin T. 2.1% of 270,000 active. AID 1460. recombinant tau K18 P301L, heparin-induced fibrillization, ThT fluorescence. Potency, µM (series often up to 57.4 µM), for the others: at the top dose activity, negative = inhibition, most hits filed as inhibitors; also: potency is read from the fitted curve at half-maximal effect; nearly all actives have a fitted effect of over 55% in size
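Recombinant human tau K18 fragment […] carrying P301L, 15 uM unlabeled plus 0.24 uM Alexa 594-labeled, was fibrillized with 20 uM heparin in 100 mM sodium acetate pH 7 for 6 hr at 37 C; 30 uM ThT fluorescence read after 1 hr.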
Tau fluor counter – counter-screen for tau fibril formation inhibitors. tau K18 P301L (four-repeat tau fragment) Alexa594 fluorescence, heparin fibrillization. 0.93% of 280,000 active. AID 1463. Potency, µM (highest dose often 57.7 µM), for the others: top-dose activity change, negative = decrease; also: potency is read from the fitted curve at half-maximal effect; nearly all actives have a fitted effect of over 55% in size
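Human K18 P301L tau (15 uM unlabeled plus 0.24 uM Alexa 594-labeled, final) in 100 mM sodium acetate pH 7 was mixed with compound and 20 uM heparin and incubated 6 hr at 37 C.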
USP1 inh – inhibitors of human USP1/UAF1 deubiquitinase. O94782. recombinant USP1/UAF1, Ub-Rhodamine cleavage fluorescence. Potency, µM (titrated, usually from 57.1 µM), inactives show top-dose activity change, negative = inhibition, hits mostly inhibitors. 0.23% of 390,000 active. AID 743255; also: potency is read from the fitted curve at half-maximal effect; nearly all actives have a fitted effect of over 60% in size
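In this screen, compounds sit with the deubiquitinase complex (1nM) for 15 min at room temperature before Ub-Rho is added at 150nM final. Fluorescence rise is then followed for 6 reads every 60 seconds.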
Numbers without * were called inactive; [ ] = remark or other dose. Unless noted, calls follow the shape of the dose curve; as a rule, active = well fitted curve in the direction sought with a large enough effect; inconclusive = small, poorly fitted or top-dose-only effect, or another doubt; inactive = no such curve, though single readings can be large; an effect the other way counts as inactive or inconclusive. % is scaled to controls: 0 for no effect and ±100 for the full control effect.

For Cc1cc(C(=O)Nc2ccc(N3CCCC3)c(Cl)c2)ccc1[N+](=O)[O-] the results were Tau fibril FP 5%, Coupling enz -10, Tau ThT inhib 5µM*, Tau fluor counter inconclusive and USP1 inh -30%.
`Cc1ccc(N2C(N)=C(C#N)C(c3cccs3)C3=C2CC(C)(C)CC3=O)cc1` (centres undefined) gave Tau fibril FP -18%, Coupling enz -8, Tau ThT inhib 25µM*, Tau fluor counter -25% and USP1 inh -22%.
For CCN(c1ccc(C)cc1C)S(=O)(=O)c1nnc(NC(=O)CC(C)C)s1 the results were Tau fibril FP -3%, Tau ThT inhib -17%, Tau fluor counter -12% and USP1 inh -5%.
`O=C1CCCC2=C1C(c1ccncc1)Nc1ccccc1N2` (centres undefined) gave Tau fibril FP -4%, Coupling enz 1, Tau ThT inhib -14%, Tau fluor counter -13% and USP1 inh -1%.
For CCSc1ccc([C@@H]2[C@@H]3C(=O)N(C)C(=O)[C@@H]3[C@]3(C(=O)OC)CCCCN23)cc1 the results were USP1 inh 18%.
For O=C(NCCn1cc(SCc2ccccc2Cl)c2ccccc21)c1cccs1 the results were Tau fibril FP inconclusive, Tau ThT inhib -26%, Tau fluor counter 3.2µM*[quencher] and USP1 inh -20%.
`Cc1ccc2oc(C(=O)NCC(c3ccc(Cl)cc3)N3CCOCC3)c(C)c2c1` (centres undefined) gave Tau fibril FP 15%, Tau ThT inhib inconclusive, Tau fluor counter -23% and USP1 inh -19%.
`CCOC(=O)N1CCC(N(CCOC)C(=S)Nc2cccc(SC)c2)CC1` gave Tau fibril FP 5%, Coupling enz 0, Tau ThT inhib -18%, Tau fluor counter -24% and USP1 inh -28%.
COc1ccc(N2CCN(c3ncnc4nc[nH]c34)CC2)cc1 was read as Tau fibril FP 11%, Coupling enz 2, Tau ThT inhib 18µM*, Tau fluor counter -24% and USP1 inh -15%.
For CC(/C=N/Nc1nnc2c(n1)[nH]c1ccccc12)=C\c1ccco1 the results were Tau fibril FP -12%, Coupling enz -1, Tau ThT inhib 6.3µM*, Tau fluor counter inconclusive and USP1 inh -6%.
For Cc1cnc(N=Nc2ccccc2)[nH]1 the results were USP1 inh -19%.
Screening CN(C)c1ccc(-c2nc(NCc3cccnc3)c3ccccc3n2)cc1 returned Tau fibril FP -10%, Coupling enz -3, Tau ThT inhib 14µM* and Tau fluor counter 18µM*[quencher].
Screening O=[N+]([O-])c1cc(Cl)ccc1N1CCN(c2ccccc2O)CC1 returned Tau fibril FP 15%, Coupling enz 3, Tau ThT inhib 14µM*, Tau fluor counter 16µM*[quencher] and USP1 inh -7%.
For Cc1cc(N)ccc1-n1c(C)ccc1C the results were Tau fibril FP inconclusive, Coupling enz -15, Tau ThT inhib 14µM*, Tau fluor counter -29% and USP1 inh -18%.
For CCCCSc1ncnc2c1c(-c1ccccc1)cn2-c1cccc(F)c1 the results were Tau fibril FP inconclusive, Tau ThT inhib -20%, Tau fluor counter -26% and USP1 inh -2%.
Screening CCc1ccc(C(=O)C(C)OC(=O)Cc2n[nH]c(=O)c3ccccc23)cc1 (centres undefined) returned USP1 inh -5%.
`N#CC1=C(N)Oc2c(O)cc3ccccc3c2C1c1ccsc1` (centres undefined) gave Tau fibril FP inconclusive, Coupling enz -23, Tau ThT inhib inconclusive, Tau fluor counter 16µM*[quencher] and USP1 inh -15%.
COc1ccc(S(=O)(=O)N=C2C=C(C)C(=O)C(C)=C2)cc1 was read as Tau fibril FP 7%, Coupling enz -3, Tau ThT inhib -24%, Tau fluor counter -21% and USP1 inh 3%.
Screening N=C1CCCN1c1ccccc1O returned Tau fibril FP 1%, Coupling enz -2, Tau ThT inhib -1%, Tau fluor counter -4% and USP1 inh -5%.
For Cc1ccc(N2C(=O)c3cccc4c([N+](=O)[O-])ccc(c34)C2=O)c2cccnc12 the results were Tau fibril FP -1%, Coupling enz 0, Tau ThT inhib -9%, Tau fluor counter -10% and USP1 inh -6%.
For CCC1(C)CC2(CCCN(CCC(=O)c3ccccc3)C2)CCO1 (centres undefined) the results were Tau fibril FP 13%, Coupling enz 2, Tau ThT inhib inconclusive, Tau fluor counter -9% and USP1 inh -21%.
For CC1CCC2C(=O)N3C(CCC(C)[C@H]3c3ccccc3Br)C(=O)N2C1c1ccccc1Br (some centres undefined) the results were Tau fibril FP -13%[11.6 µM], Coupling enz 7, Tau ThT inhib 0%[11.5 µM] and Tau fluor counter -2%[11.6 µM].
O=C(/C=C/c1ccccc1Cl)c1ccccc(=O)c1O was read as Tau fibril FP inconclusive, Coupling enz 2, Tau ThT inhib 14µM*, Tau fluor counter -25% and USP1 inh -26%.
Cc1ccc(-c2nc(SCC(=O)NCc3ccco3)c3c(=O)n(C)c(=O)n(C)c3n2)cc1 was read as Tau fibril FP 0%, Tau ThT inhib -1%, Tau fluor counter 4% and USP1 inh -12%.
For COc1ccc2c(c1)cc(CNc1ccc(OC)c(OC)c1)c(=O)n2CC(=O)Nc1ccc(F)cc1 the results were Tau fibril FP 6%, Tau ThT inhib inconclusive, Tau fluor counter 16µM*[quencher] and USP1 inh inconclusive.
CC1CCN(c2csc3ccc(F)cc3c2=O)CC1 was read as Tau fibril FP 14%, Tau ThT inhib inconclusive, Tau fluor counter -10% and USP1 inh inconclusive.
For CCOC(=O)c1c(S(=O)(=O)N2CCCC(C(=O)N3CCN(c4cc(C)ccc4C)CC3)C2)c(C)n(C)c1C (centres undefined) the results were Tau fibril FP 8%, Tau ThT inhib inconclusive, Tau fluor counter -7% and USP1 inh 0%.
Screening CCOc1ccccc1CNc1ccc(O)cc1 returned Tau fibril FP 8.9µM*, Coupling enz -39*, Tau ThT inhib 7.1µM*, Tau fluor counter inconclusive and USP1 inh 16µM*.
Screening Cc1cc(N(CCO)CCO)ccc1N=Nc1cc(F)ccc1F returned Tau fibril FP 14%, Coupling enz 0, Tau ThT inhib 10µM*, Tau fluor counter inconclusive and USP1 inh -13%.
`CCc1ccc(C2c3c(-c4ccccc4O)n[nH]c3C(=O)N2Cc2cccnc2)cc1` (centres undefined) gave Tau fibril FP -10%, Tau ThT inhib 10%, Tau fluor counter -13% and USP1 inh inconclusive.
Screening O=C(NNC(=S)Nc1ccc(Cl)cc1Cl)c1ccc(N2CCOCC2)c([N+](=O)[O-])c1 returned Tau fibril FP inconclusive, Coupling enz 4, Tau ThT inhib 5µM*, Tau fluor counter inconclusive and USP1 inh -18%.
`O=C1CC(/C=C/c2ccc([N+](=O)[O-])cc2)=Nc2ccccc2N1` gave Tau fibril FP 6%, Coupling enz -5, Tau ThT inhib 4µM*, Tau fluor counter inconclusive and USP1 inh -21%.
